The record followed here is the OligoGym collection.

Holding throughout (assay): pooled miR-30 sensor sort-seq; sequence = guide strand
Conditions in all cases: shRNA

The target in assay [1] is CHST7.
The target in assay [2] is CHSY1.
Assay [3] deals with CHRNE.
Assay [4] addresses CLDN16.
The target of assay [5] is CLRN3.
Assay [6] has as its target CMAS.
Assay [7] has as its target CMIP.
Assay [8] addresses CLN5.
The target in assay [9] is CNGA4.
In assay [10] the target is CNGB1.
Assay [11] addresses CMYA5.
Also: reference of the scale not given here.

Regarding TTGGGAACCGAGGAGACTGGTT, the sensor-assay potency score (higher = more potent) in assay [1] is -0.796.
Regarding TGTATTTGCTCGACATCGCTGA, the sensor-assay potency score (higher = more potent) in assay [2] is 0.246.
Still for that read-out and setting: the same measure for TTCTTTGTGCTCACTCTTCGAC: -0.347.
Turning to TTCACGGCATCCACACAGCAGC, the sensor-assay potency score (higher = more potent) in assay [3] is -0.899.
For the sequence TTAATGACGTAGAAGAGCGGCT, in assay [3], the sensor-assay potency score (higher = more potent) was -0.711.
Sequence ATAGTTGTTGAAGAGATGGTGA showed a sensor-assay potency score (higher = more potent) in assay [3] of 0.0987.
Still for that read-out and setting: with TAATCCTGCCAATCGATTCCAA the figure was -0.67.
With TACAAGTAGAAAACGTCCGGGT, the sensor-assay potency score (higher = more potent) in assay [1] was 0.0569.
TTGTTTTCCAGCACAATCTCTG: the sensor-assay potency score (higher = more potent) in assay [3] is -0.404.
TTGTCTTGGACCATGTTCTGTA: the sensor-assay potency score (higher = more potent) in assay [2] came out at 0.134.
Regarding TACACATCAACAGCATACCACA, in [4], the sensor-assay potency score (higher = more potent) is -1.23.
For the sequence TAAAACTGCAAACTTTTTCTTT, the sensor-assay potency score (higher = more potent) in [5] was -0.472.
TAGAGCTGTCTTTTGAAACTTC returned a sensor-assay potency score (higher = more potent) in assay [6] of 0.56.
Turning to TTCAAGACAACTTCCCAGCGGC, in assay [7], the sensor-assay potency score (higher = more potent) is -0.119.
As to TTGCCAGTTAATGTACTTCTGA, the sensor-assay potency score (higher = more potent) in assay [8] is -0.714.
TATATTTAGAAGAATGACGAGC: the sensor-assay potency score (higher = more potent) in assay [5] is -0.483.
Still for that read-out and setting: with TTACCATGCTGAATTGTCCAGA the figure was -0.037.
TTCATCTACAACTGCTAGCTTG: the sensor-assay potency score (higher = more potent) in [6] was -0.562.
As to TTGAAGCAGAGTCTCTAACAGC, the sensor-assay potency score (higher = more potent) in assay [5] is -0.854.
For TTCTTTAATAAACTTATCCCAA, in assay [6], the sensor-assay potency score (higher = more potent) is -0.589.
Consider TAAAGCATTTGGAACAACTCTT, for which the sensor-assay potency score (higher = more potent) in [5] turned out to be 0.169.
The same measure, in the same setting: the same measure for TTTGAATACCACACAGACCAGC: -1.01.
As to TTCTTGTATAGTTGGTTTCTAT, the sensor-assay potency score (higher = more potent) in assay [8] was -0.695.
Regarding ATTTGGAACAACTCTTCGGAGA, in assay [5], the sensor-assay potency score (higher = more potent) is -1.11.
The same measure, in the same setting: the same measure for TTCAGTATCTCTAAAACTGCAA: -0.132.
Turning to TGTTCTTGAACTCTGCTCCAAA, the sensor-assay potency score (higher = more potent) in assay [8] is -0.828.
For the sequence TCTCTAACAGCAATCGTACTGG, the sensor-assay potency score (higher = more potent) in assay [5] was -0.178.
Turning to TCTTTCAAGACAACTTCCCAGC, the sensor-assay potency score (higher = more potent) in [7] was -0.735.
With TCATCTACAACTGCTAGCTTGT, the sensor-assay potency score (higher = more potent) in assay [6] was -0.405.
The sequence TAAACTGCAGAGACTCTTCATG gave a sensor-assay potency score (higher = more potent) in assay [7] of 0.214.
In [5], TAAGTGATGAAAATGCTCCCAT displayed a sensor-assay potency score (higher = more potent) of 0.574.
For TTTCACTCCATCGAAACTGATG, the sensor-assay potency score (higher = more potent) in assay [6] is -0.871.
Take TAGCTTGACAATAAGGATCAGG: in assay [8], the sensor-assay potency score (higher = more potent) was -0.401.
TTCATTGTCCTGTTTCACCCAC showed a sensor-assay potency score (higher = more potent) in assay [8] of 0.245.
As for TTCGATGAACTTGTGCACCAAA, the sensor-assay potency score (higher = more potent) in [6] is -0.973.
The same measure, in the same setting: the same measure for TATATATATATCACAAACCAAA: -1.7.
Regarding TTCAATGTCATCATCACCCTCC, the sensor-assay potency score (higher = more potent) in assay [8] stood at 0.818.
As to TTTGAAACTTCAGAACTTCTTC, the sensor-assay potency score (higher = more potent) in assay [6] stood at 0.8.
With TTATAAAACAAATAGAACTGTT, the sensor-assay potency score (higher = more potent) in [8] was -0.281.
The same measure, in the same setting: with TTGACAATAAGGATCAGGTTTT the figure was -0.121.
Regarding TTTAGCTGGATTTAAATTCAGA, the sensor-assay potency score (higher = more potent) in [6] is -0.846.
Turning to TCTAACAGCAATCGTACTGGTG, in [5], the sensor-assay potency score (higher = more potent) was -0.061.
On to TACATAACTGATATGAACCATA, for which, in [8], the sensor-assay potency score (higher = more potent) was -0.617.
On the same count and under the same terms, with TTTCTATGTTCTTGAACTCTGC the figure was -0.7; with TATAGTTGCTACTTGAACTAAT, -0.263.
With TAGTGAGGTAGAGCTGTCTTTT, the sensor-assay potency score (higher = more potent) in assay [6] is -0.742.
TGTTTGTGCACAATCACTGCAT: the sensor-assay potency score (higher = more potent) in assay [8] came to 0.594.
As to TTGTCCAGAGAAGCTAACCAGT, the sensor-assay potency score (higher = more potent) in assay [5] is -1.23.
For TATAAAACAAATAGAACTGTTT, the sensor-assay potency score (higher = more potent) in assay [8] was -0.137.
Take TACAACTGCTAGCTTGTCTGAT: the sensor-assay potency score (higher = more potent) in assay [6] is -0.274.
Same read-out and setting: with TACATTTGCAAATGTATCCAAC the figure was -0.636.
Take TTGTAGATGACAGAGCTCATGC: the sensor-assay potency score (higher = more potent) in assay [9] is -0.748.
The same measure, in the same setting: the same measure for ATAACCGTGCTGCAAGTCGGGG: -1.46; for TCGTTGGTCATCTTCTTGTTGA: -0.985.
Consider TAGGTAATCCATCAGCAGCCAG, for which the sensor-assay potency score (higher = more potent) in assay [10] is -1.07.
With TTCAATGCGGTAAGCAATCTTA, in assay [9], the sensor-assay potency score (higher = more potent) was -0.691.
The sequence TACTTCTTGATCATCTTGTGGC registered a sensor-assay potency score (higher = more potent) in assay [11] of 0.514.
Take TTCTTGCACACATAGTCGTTGG: the sensor-assay potency score (higher = more potent) in assay [10] was -0.837.
In the case of TACCTCGTTGGTCATCTTCTTG, in assay [9], the sensor-assay potency score (higher = more potent) was -0.968.
The same measure, in the same setting: with TTCTGAAAGATCTGCACCCGGC the figure was -0.677.
For the sequence TTTCTCCAAACACAGATCCAGC, the sensor-assay potency score (higher = more potent) in [10] was -1.37.
Turning to TTCATGTTGTAGATGACAGAGC, the sensor-assay potency score (higher = more potent) in [9] is -0.761.
As to TCTCGGATGATGTACATCTCTT, the sensor-assay potency score (higher = more potent) in assay [9] was -0.967.
In assay [10], TTTGCTAACGATGTTGTAGTTC returned a sensor-assay potency score (higher = more potent) of 0.184.
For TTCGATAGCTCTGACTCTCTGA, in assay [11], the sensor-assay potency score (higher = more potent) was 0.415.
As to TGGGCTGGTACTGACATCCTGG, the sensor-assay potency score (higher = more potent) in [10] is -0.698.
The same measure, in the same setting: the same measure for TCTTTCTCCTCTTCAATCCGGG: -0.237.
TAAGCAATCTTAAGTGCGCTGG displayed a sensor-assay potency score (higher = more potent) in assay [9] of 0.0217.
TTTCTTCCGGAGTAACTTCTGA: in [10], the sensor-assay potency score (higher = more potent) is -0.522.
On to TCGGATGATGTACATCTCTTGG, for which, in assay [9], the sensor-assay potency score (higher = more potent) was -1.02.
As to TTACTTCTTGATCATCTTGTGG, the sensor-assay potency score (higher = more potent) in assay [11] was -0.871.
Consider TAGATGACAGAGCTCATGCTAC, for which the sensor-assay potency score (higher = more potent) in assay [9] was -0.751.
In assay [10], TAGGACATACATCAGGTTGGTC displayed a sensor-assay potency score (higher = more potent) of 0.2.
Consider TAAGCTGTGCGGGTCTCTGTGC, for which, in [9], the sensor-assay potency score (higher = more potent) was -0.546.
Same read-out and setting: the same measure for TTCACCTGGTGAGTAGGTCTGG: -0.244; for TAGGTCTGAATAACCTAGGCTC: -0.534.
Turning to TTGAACTTGCAGCAGAGCATGT, the sensor-assay potency score (higher = more potent) in assay [10] was -0.734.
In assay [9], TTCAGCAGGATCTCACGTCCTT registered a sensor-assay potency score (higher = more potent) of 0.0798.
With TTGGGTTCATCTGTGCACCCTG, the sensor-assay potency score (higher = more potent) in assay [10] amounted to 0.488.
Regarding TATAGCAGGTCACTCGTGTAGT, the sensor-assay potency score (higher = more potent) in [9] is -0.135.
As to TTCATGTACTTCACCGTGCTGT, the sensor-assay potency score (higher = more potent) in assay [10] worked out at 0.284.
As for ATGATGTACATCTCTTGGCCAA, the sensor-assay potency score (higher = more potent) in assay [9] is -1.02.
On the same count and under the same terms, with TGCTTGTGGATACTCGCTCAGC the figure was -1.17; with ACTGTAGTCAGTATCAGCGTGG, -0.617.
